Measured values published in PubChem BioAssay AID2158 (National Center for Advancing Translational Sciences (NCATS), 2009).
Records with an inconclusive call do not appear. Unmarked numbers belong to inactive results. Activity calls are given as the source filed them. The call rests on the fitted dose curve; in most records, active means well fitted inhibition curve with a large enough effect; inconclusive means small, poorly fitted or top-dose-only effect; inactive means no such curve, though single readings can be large or run the other way.

Target: Cruzipain (Trypanosoma cruzi) (UniProt P25779)
Sequence (P25779 123-467 limits assumed): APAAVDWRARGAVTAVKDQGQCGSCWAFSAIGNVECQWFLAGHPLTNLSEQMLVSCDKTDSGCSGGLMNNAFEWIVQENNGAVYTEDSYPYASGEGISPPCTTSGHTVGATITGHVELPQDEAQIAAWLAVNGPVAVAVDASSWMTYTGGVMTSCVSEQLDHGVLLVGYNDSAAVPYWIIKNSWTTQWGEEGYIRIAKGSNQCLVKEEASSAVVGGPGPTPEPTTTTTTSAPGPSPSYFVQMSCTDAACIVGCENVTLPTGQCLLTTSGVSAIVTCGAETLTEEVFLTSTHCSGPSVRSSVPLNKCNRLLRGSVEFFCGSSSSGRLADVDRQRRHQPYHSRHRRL
Experiment: Confirmation qHTS Assay for Inhibitors of Cruzain; further: nearly all actives have a fitted effect of over 40% in size;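 on activity change, negative = inhibition: plate controls were uninhibited enzyme control for no effect and buffer wells lacking enzyme for full effect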
Conditions: purified cruzain, Z-FR-AMC fluorescence, 0.01% Triton
How it was run: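 Purified cruzain, 1.5 nM, pre-incubated 15 min at room temperature with compound in 100 mM sodium acetate pH 5.5, 5 mM DTT, 0.01% Triton X-100. Then 2 uM Z-FR-AMC added; AMC fluorescence (ex 360/em 450 nm) increase over 60 s gave reaction progress.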
Potency means the concentration at half of the fitted maximal effect.

Row | Structure (SMILES) | Potency | activity change, negative = inhibition [%]
1 | O=C(COC(=O)CNC(=O)C1CCCCC1)Nc1ccc2ccccc2c1 | 12600 nM (active) | 
2 | CCCCNC(=O)c1ccc2nc(-c3cccs3)c(-c3cccs3)nc2c1 |  | -3.05
3 | CNC(=O)c1ccc2nc(-c3ccccc3)c(-c3ccccc3)nc2c1 |  | -11.4
4 | CCCn1c(SCC(=O)N2CC(=O)Nc3ccccc32)nc2ccccc21 | 28200 nM (active) | 
5 | CCCN(CCC)c1nc(N)nc(C#N)n1 | 2510 nM (active) | 
6 | N#Cc1nc(Nc2ccc(F)cc2)nc(NC2CCCC2)n1 | 126 nM (active) | 
7 | O=C(COC(=O)CNC(=O)c1ccccc1)Nc1cc(C(F)(F)F)ccc1Cl | 11200 nM (active) | 
8 | S=C(NC1CCCCC1)N(CCc1nc2ccccc2[nH]1)C1CCCC1 | 631 nM (active) | 
9 | CCCCC(O)C(=O)Nc1cc(C(F)(F)F)ccc1Cl (stereo unspecified) |  | -16.9
10 | CC(=O)n1cc(/C=C2/N=C(c3ccccc3)OC2=O)c2ccccc21 | 794 nM (active) | 
11 | CC(C)C[C@H](N)c1nnc(S(=O)(=O)Cc2ccc(F)cc2)o1 |  | -25.7
12 | Cc1ccc2[nH]c(=O)c(CN(CCCO)Cc3nnnn3Cc3ccco3)cc2c1 |  | -4.63
13 | O=C(CNC(=O)c1ccccc1)N[C@H](C(=O)Nc1cc(C(F)(F)F)ccc1Cl)c1ccccc1 |  | -13.5
14 | CNc1nc(C#N)nc(Nc2ccccc2)n1 | 1260 nM (active) | 
15 | O=C(NCCCc1nc2ccccc2n1CCCOc1ccccc1)C1CCCCC1 |  | -12.3
16 | O=C(NCCc1nc2ccccc2n1CCCOc1ccc(Cl)cc1)C1CCCCC1 | 891 nM (active) | 
